Inconclusive results are not listed. Activity calls are given as the source filed them. How the source made its calls: active means hit-call score of the fitted dose curve at least 0.9, where 1 is the maximum; inconclusive means response in the unintended direction; inactive means score below 0.9.

The target in experiment [1] is rat Mineralocorticoid Receptor (MR), Nr3c2 (gene 25672) (UniProt P22199). Kind of experiment: NVS_NR_rMR: NovaScreen (NVS) Nuclear Receptor Binding Assay for rat Mineralocorticoid Receptor (MR) (AID 2283355). The method, boiled down: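 Cell-free radioligand binding to mineralocorticoid receptor from adrenalectomized rat brain supernatant, scintillation counting after 24 h. Primary screen in duplicate at 25 uM; actives retested in concentration series. Loss of specific binding versus DMSO.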
Sequence of rat Mineralocorticoid Receptor (MR), Nr3c2 (gene 25672) (P22199 whole entry, looked up): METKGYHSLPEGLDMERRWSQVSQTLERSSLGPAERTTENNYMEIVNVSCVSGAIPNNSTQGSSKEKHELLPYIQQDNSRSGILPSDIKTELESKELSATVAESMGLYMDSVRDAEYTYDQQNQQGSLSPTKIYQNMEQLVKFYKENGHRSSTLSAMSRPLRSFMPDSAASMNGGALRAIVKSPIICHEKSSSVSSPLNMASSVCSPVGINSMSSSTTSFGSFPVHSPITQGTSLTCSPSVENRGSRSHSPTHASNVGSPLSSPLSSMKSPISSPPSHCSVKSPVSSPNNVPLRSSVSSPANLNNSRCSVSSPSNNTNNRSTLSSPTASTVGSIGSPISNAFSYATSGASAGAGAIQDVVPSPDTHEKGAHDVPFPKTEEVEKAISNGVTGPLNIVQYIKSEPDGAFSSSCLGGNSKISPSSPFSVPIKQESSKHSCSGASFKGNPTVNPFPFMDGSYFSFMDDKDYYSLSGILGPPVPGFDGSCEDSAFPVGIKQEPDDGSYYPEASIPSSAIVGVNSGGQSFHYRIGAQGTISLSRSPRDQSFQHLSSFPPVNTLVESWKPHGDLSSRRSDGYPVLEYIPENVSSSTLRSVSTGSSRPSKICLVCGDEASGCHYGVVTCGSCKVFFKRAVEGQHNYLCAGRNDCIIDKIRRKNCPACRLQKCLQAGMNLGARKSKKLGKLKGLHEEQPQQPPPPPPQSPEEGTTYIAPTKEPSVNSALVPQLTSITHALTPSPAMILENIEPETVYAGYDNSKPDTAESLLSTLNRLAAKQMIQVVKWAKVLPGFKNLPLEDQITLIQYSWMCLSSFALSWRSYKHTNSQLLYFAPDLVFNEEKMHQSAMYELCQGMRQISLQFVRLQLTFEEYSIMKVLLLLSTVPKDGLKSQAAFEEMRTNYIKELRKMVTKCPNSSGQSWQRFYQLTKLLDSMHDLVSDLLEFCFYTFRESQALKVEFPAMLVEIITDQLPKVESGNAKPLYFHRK

The target of experiment [2] is Retinoic acid receptor alpha (Homo sapiens) (UniProt P10276). Briefly: NVS_NR_hRAR_Antagonist: NovaScreen (NVS) Nuclear Receptor Binding Assay for human Retinoic Acid Alpha Receptor Antagonism (RAR) (AID 2283358). The essentials:
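Cell-free TR-FRET binding assay with extracted human RARalpha in antagonist mode, read 2 h after dosing. Loss of signal was fitted relative to DMSO; the primary screen used 25 uM in duplicate, with concentration series on follow-up.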

Experiment [3] has as its target human Thyroid Receptor Alpha (TRa), THRA (gene 7067) (UniProt P10827). Briefly: NVS_NR_hTRa_Antagonist: NovaScreen (NVS) Nuclear Receptor Binding Assay for human Thyroid Receptor Alpha Antagonism (TRa) (AID 2283362).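 Further: activity is loss of signal relative to DMSO baseline.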 The essentials: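 Cell-free binding assay on extracted receptor protein, read 1 h after chemical dosing by AlphaLISA chemiluminescence; loss of signal relative to DMSO baseline marks antagonism. Primary screen ran in duplicate at 25 uM, with concentration series for actives.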

Experiment [4] has as its target rat Androgen Receptor (AR), Ar (gene 24208) (UniProt P15207). Kind of experiment: NVS_NR_rAR: NovaScreen (NVS) Nuclear Receptor Binding Assay for rat Androgen Receptor (AR) (AID 2283366). The essentials: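 Cell-free radioligand binding on extracts of prostate from testosterone-pretreated rats, read by filter-based scintillation counting 18 h after dosing. Loss of bound signal fitted positively versus DMSO; primary screen in duplicate at 25 uM, actives followed up in concentration series.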

Experiment [5] deals with guinea pig Sigma Receptor, Non-selective Binding, SIGMAR1 (gene 100135589) (UniProt Q60492). Briefly: NVS_OR_gSIGMA_NonSelective: NovaScreen (NVS) Nuclear Receptor Binding Assay for guinea pig Sigma Receptor, Non-selective Binding (AID 2283367). The method, boiled down: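 Radioligand displacement on guinea pig brain membranes, read by filter-based scintillation counting 1 h after dosing. Loss of signal versus DMSO; initial duplicate single-point screen at 25 uM, actives followed in concentration series.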
Sequence of guinea pig Sigma Receptor, Non-selective Binding, SIGMAR1 (gene 100135589) (Q60492 whole entry, looked up): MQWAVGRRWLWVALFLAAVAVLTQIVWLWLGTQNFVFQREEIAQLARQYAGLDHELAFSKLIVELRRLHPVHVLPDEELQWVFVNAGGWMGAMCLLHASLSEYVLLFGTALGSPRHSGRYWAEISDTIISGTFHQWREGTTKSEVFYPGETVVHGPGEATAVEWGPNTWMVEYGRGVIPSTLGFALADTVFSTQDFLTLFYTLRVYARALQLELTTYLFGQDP

Sequence of Retinoic acid receptor alpha (Homo sapiens) (P10276 whole entry, looked up): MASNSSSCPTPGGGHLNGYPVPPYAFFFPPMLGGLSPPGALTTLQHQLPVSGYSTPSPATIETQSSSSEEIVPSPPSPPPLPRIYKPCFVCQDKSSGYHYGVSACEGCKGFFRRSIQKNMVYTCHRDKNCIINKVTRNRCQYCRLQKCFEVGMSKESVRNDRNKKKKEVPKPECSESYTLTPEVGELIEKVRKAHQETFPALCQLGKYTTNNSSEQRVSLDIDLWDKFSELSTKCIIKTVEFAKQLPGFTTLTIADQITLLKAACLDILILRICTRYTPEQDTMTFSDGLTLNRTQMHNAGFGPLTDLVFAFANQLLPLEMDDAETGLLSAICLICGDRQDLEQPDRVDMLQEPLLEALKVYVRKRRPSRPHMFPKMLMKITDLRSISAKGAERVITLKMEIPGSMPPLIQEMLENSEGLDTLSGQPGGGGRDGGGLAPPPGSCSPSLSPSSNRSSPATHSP
Sequence of rat Androgen Receptor (AR), Ar (gene 24208) (P15207 whole entry, looked up): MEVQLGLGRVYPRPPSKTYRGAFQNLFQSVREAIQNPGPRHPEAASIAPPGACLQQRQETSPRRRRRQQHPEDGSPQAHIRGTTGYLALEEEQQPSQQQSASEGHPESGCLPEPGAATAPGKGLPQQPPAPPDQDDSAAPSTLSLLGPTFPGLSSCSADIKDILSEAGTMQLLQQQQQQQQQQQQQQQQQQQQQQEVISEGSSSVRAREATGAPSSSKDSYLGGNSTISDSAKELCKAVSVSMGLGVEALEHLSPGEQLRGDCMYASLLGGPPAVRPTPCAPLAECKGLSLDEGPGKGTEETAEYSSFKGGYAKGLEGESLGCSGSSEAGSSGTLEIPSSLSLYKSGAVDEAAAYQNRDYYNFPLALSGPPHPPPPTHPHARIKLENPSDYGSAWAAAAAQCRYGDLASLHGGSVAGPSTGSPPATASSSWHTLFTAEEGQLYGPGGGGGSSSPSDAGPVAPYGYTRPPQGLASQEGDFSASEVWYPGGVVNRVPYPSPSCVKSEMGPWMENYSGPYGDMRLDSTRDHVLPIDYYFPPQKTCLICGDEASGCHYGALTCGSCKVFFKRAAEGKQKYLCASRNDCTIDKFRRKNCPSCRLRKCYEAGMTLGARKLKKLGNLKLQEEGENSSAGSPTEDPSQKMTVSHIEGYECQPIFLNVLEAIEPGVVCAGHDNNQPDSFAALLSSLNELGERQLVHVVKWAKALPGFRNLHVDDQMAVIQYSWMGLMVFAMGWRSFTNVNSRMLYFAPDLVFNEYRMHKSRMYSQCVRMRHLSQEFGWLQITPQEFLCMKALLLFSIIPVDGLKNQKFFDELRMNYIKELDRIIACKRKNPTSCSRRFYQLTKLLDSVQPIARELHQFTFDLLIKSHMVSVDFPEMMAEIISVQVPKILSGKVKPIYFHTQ
Sequence of human Thyroid Receptor Alpha (TRa), THRA (gene 7067) (P10827 whole entry, looked up): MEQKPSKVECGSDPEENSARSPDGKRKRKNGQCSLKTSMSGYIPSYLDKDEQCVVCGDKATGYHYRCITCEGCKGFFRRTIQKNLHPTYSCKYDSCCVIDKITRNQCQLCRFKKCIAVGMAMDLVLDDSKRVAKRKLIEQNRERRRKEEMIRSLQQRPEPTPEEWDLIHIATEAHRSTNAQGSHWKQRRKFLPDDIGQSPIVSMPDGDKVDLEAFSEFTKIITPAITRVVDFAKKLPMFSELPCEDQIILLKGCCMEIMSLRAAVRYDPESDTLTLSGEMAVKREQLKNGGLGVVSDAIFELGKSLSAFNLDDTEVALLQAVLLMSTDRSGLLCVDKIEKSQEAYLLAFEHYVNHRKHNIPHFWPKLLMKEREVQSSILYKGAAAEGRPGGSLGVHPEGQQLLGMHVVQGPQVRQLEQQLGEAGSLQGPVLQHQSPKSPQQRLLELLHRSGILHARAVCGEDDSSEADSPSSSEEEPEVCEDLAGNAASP

Consider `C#C[C@]1(O)CC[C@H]2[C@@H]3CCc4cc(OC)ccc4[C@H]3CC[C@@]21C`, for which the molecule was classed as inactive in experiment [1].
For orientation: AC50 means the midpoint of the concentration-response curve, whichever way the signal moves. With `CC(Cc1ccc(O)c(O)c1)C(C)Cc1ccc(O)c(O)c1` (stereo unspecified), the AC50 in experiment [2] was 11.7 µM (active).
Still for that read-out and setting: for `CCN(Cc1cccc(S(=O)(=O)O)c1)c1ccc(C(=C2C=CC(=[N+](CC)Cc3cccc(S(=O)(=O)O)c3)C=C2)c2ccc(O)cc2S(=O)(=O)[O-])cc1` the value was 7.39 µM (active).
For the molecule `CCCCCCC(C)OC(=O)CCCCC(=O)OC(C)CCCCCC` (stereo unspecified), in experiment [3], the result was inactive.
Turning to `CC(=O)Nc1ccc(N=Nc2cc(C)ccc2O)cc1`, the AC50 in experiment [4] was 25 µM (active).
As to `CCCCCCCCCCCCCCCC[N+](C)(C)Cc1ccccc1`, the AC50 in experiment [5] is 1.23 µM (active).

These data come from PubChem BioAssay (EPA / NIEHS).
